In PubChem BioAssay (EPA / NIEHS):
Calls of active or inactive are those of the source. The calls were made as follows: active = hit-call score of the fitted dose curve at least 0.9, where 1 is the maximum; inactive = score below 0.9.

Key:
[1] = ATG_GRE_CIS: Attagene CIS-FACTORIAL HepG2 Assay for human Glucocorticoid Response Elements (GRE) (AID 2282947); conditions: HepG2 GRE cis-reporter, Attagene multiplex mRNA; actives raise or lower the signal
In short: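 Read-out: fluorescent reporter-transcript fragments separated by capillary electrophoresis after RT-PCR. Transiently transfected HepG2 cells carrying cis-element-driven reporter units were dosed for 24 h; gain or loss of signal fitted against DMSO control.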

[2] = ATG_M_32_CIS: Attagene CIS-FACTORIAL HepG2 Assay for M32 Transcription Factor (Internal Marker) (AID 2282949); conditions: HepG2 Attagene cis-factorial M32 reporter, mRNA; actives raise or lower the signal;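 also: background control marker of the multiplexed CIS panel rather than a real target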
In short: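 Transient MRTU transfection of HepG2; 24 h compound treatment; TriZol RNA, oligo(dT) RT, reporter PCR, 6-FAM primer extension, HpaI cut, CE. Gain/loss of signal vs DMSO.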

[3] = ATG_M_06_CIS: Attagene CIS-FACTORIAL HepG2 Assay for M06 Transcription Factor (Internal Marker) (AID 2282950); conditions: HepG2 Attagene CIS-FACTORIAL M06 internal marker reporter; actives raise or lower the signal
In short: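 Measured 24 h post-dosing in transiently transfected HepG2 cells, this internal-marker endpoint reports reporter mRNA via RT-PCR with fluorescent primer extension and capillary electrophoresis. DMSO served as negative control and baseline for bidirectional fitting.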

[4] = biological target: Hypoxia-inducible factor 1-alpha (Homo sapiens) (UniProt Q16665); assay: ATG_HIF1a_CIS: Attagene CIS-FACTORIAL HepG2 Assay for human Hypoxia Inducible Factor 1 (HIF1A) (AID 2282951); conditions: HepG2 Attagene cis-factorial HIF1a reporter transcription; actives raise or lower the signal
Chain of Hypoxia-inducible factor 1-alpha (Homo sapiens) (Q16665 whole entry, looked up): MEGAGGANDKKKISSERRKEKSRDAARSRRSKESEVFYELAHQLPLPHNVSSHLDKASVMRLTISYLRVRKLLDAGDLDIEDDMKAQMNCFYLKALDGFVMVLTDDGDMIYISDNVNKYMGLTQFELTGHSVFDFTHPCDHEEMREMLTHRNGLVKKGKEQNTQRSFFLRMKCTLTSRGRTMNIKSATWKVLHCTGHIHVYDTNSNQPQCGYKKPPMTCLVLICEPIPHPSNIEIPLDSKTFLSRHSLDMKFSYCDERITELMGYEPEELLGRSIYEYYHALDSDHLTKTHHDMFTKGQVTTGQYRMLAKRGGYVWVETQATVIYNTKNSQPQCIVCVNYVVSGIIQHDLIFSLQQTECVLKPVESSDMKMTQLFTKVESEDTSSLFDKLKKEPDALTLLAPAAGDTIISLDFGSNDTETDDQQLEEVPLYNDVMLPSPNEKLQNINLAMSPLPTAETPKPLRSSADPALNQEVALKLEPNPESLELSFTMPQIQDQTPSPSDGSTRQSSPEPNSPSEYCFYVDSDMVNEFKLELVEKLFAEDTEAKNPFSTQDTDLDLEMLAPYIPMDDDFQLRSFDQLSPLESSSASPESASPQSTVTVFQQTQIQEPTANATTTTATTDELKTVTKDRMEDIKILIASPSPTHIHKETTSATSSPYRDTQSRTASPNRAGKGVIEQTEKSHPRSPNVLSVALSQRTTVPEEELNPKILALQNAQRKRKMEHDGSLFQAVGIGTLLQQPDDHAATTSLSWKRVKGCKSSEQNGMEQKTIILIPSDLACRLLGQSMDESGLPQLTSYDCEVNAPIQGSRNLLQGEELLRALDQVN
In short: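 Activity is fitted in both directions relative to DMSO. Reporter transcripts are read by RT-PCR, fluorescent primer extension and capillary electrophoresis after 24 h chemical treatment. The cells are HepG2 carrying transiently transfected cis-element-driven reporter units responding to endogenous factors.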

[5] = biological target: Hepatocyte nuclear factor 6 (Homo sapiens) (UniProt Q9UBC0); assay: ATG_HNF6_CIS: Attagene CIS-FACTORIAL HepG2 Assay for human Hepatocyte Nuclear Factor 6 (HNF6) (AID 2282952); conditions: HepG2 Attagene cis-factorial HNF6 reporter transcription; actives raise or lower the signal
Chain of Hepatocyte nuclear factor 6 (Homo sapiens) (Q9UBC0 whole entry, looked up): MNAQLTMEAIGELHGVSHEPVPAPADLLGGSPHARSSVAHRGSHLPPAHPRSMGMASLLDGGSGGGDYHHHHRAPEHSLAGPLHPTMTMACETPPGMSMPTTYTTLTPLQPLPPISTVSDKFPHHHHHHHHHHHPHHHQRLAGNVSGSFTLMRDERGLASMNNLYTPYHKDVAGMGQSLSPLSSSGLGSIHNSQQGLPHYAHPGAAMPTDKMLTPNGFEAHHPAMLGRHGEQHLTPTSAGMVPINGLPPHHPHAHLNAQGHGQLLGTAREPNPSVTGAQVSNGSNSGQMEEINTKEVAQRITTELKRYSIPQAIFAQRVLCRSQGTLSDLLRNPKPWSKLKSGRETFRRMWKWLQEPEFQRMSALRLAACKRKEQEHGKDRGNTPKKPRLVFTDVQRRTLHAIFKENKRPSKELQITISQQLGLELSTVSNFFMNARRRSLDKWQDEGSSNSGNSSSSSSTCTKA
In short: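 Endogenous factor activity read in transiently transfected HepG2 via promoter-regulated reporter transcripts. RNA harvested 24 h post-dosing, reverse-transcribed, PCR-amplified, FAM-labelled, HpaI-digested and resolved by capillary electrophoresis; fitted in both directions against DMSO.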

[6] = biological target: Heat shock factor protein 1 (Homo sapiens) (UniProt Q00613); assay: ATG_HSE_CIS: Attagene CIS-FACTORIAL HepG2 Assay for human Heat Shock Transcription Factor 1 (HSE) (AID 2282953); conditions: HepG2 HSE cis-reporter, Attagene RNA transcription; actives raise or lower the signal
Chain of Heat shock factor protein 1 (Homo sapiens) (Q00613 whole entry, looked up): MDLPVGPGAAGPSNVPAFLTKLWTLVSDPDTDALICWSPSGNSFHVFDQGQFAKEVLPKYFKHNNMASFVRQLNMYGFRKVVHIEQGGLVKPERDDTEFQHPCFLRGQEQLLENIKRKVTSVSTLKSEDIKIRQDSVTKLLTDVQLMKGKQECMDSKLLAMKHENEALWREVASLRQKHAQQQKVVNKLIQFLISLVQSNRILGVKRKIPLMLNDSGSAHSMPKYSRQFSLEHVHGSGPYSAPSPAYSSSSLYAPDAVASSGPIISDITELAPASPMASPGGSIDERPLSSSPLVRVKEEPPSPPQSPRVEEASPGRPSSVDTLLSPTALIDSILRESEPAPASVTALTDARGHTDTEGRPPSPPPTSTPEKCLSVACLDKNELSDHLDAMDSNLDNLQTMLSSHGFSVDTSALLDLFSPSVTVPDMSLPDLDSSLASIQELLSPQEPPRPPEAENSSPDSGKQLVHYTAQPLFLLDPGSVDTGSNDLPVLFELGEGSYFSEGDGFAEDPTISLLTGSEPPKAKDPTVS
In short: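 Reporter mRNA induction in HepG2 is measured 24 h after dosing, using transiently transfected multiplexed cis-regulated reporter units. Signal comes from capillary electrophoresis of labelled RT-PCR products, with DMSO as negative control.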

[7] = ATG_MRE_CIS: Attagene CIS-FACTORIAL HepG2 Assay for human Metal Responsive Element (MRE) (AID 2282954); conditions: HepG2 MRE cis-reporter transcription, Attagene multiplex; actives raise or lower the signal
In short: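 RT-PCR/capillary electrophoresis readout of reporter mRNA, 24 h post-dosing, in HepG2 cells transfected with multiplexed cis-regulated reporter constructs. Gain or loss of signal fitted bidirectionally against DMSO baseline.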

[8] = ATG_PBREM_CIS: Attagene CIS-FACTORIAL HepG2 Assay for human Phenobarbital-responsive Enhancer Module (PBREM) (AID 2282955); conditions: HepG2 PBREM cis-reporter, Attagene multiplexed transcription; actives raise or lower the signal
In short: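 Endogenous transcription factor activity was read from reporter transcripts in transiently transfected human HepG2 liver cells after 24 h dosing. RT-PCR products were fluorescently labelled, HpaI-cut and sized by capillary electrophoresis; activity fitted bidirectionally against DMSO baseline.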

[9] = biological target: Paired box protein Pax-6 (Homo sapiens) (UniProt P26367); assay: ATG_Pax6_CIS: Attagene CIS-FACTORIAL HepG2 Assay for human Paired Box 6 (PAX6) (AID 2282956); conditions: HepG2 CIS-FACTORIAL PAX6 reporter transcription, RNA readout; actives raise or lower the signal
Chain of Paired box protein Pax-6 (Homo sapiens) (P26367 whole entry, looked up): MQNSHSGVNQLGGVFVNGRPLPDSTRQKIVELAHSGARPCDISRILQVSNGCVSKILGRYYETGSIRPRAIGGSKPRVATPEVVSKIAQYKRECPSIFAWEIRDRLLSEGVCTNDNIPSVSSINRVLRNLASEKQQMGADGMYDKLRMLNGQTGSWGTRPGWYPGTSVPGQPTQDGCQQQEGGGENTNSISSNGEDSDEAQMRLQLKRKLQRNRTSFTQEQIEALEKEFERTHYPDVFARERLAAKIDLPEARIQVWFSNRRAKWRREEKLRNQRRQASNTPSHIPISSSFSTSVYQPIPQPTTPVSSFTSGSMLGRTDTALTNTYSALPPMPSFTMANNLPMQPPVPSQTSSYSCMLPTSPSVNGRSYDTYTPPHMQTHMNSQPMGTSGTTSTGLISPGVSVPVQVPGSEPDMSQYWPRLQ
In short: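 Readout: reporter transcript fluorescence after RT-PCR and capillary electrophoresis. Cells: HepG2, transiently transfected with cis-regulated MRTUs. Exposure 24 h. Gain or loss of signal fitted bidirectionally relative to DMSO.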

[10] = ATG_PPRE_CIS: Attagene CIS-FACTORIAL HepG2 Assay for human Peroxisome Proliferator-activated Response Element (PPRE) (AID 2282958); conditions: HepG2 PPRE cis-element reporter, Attagene transcription factor profiling; actives raise or lower the signal
In short: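 Endogenous PPRE-driven transcription is measured in HepG2 cells carrying transfected multi-reporter constructs. Reporter transcripts are quantified by RT-PCR, HpaI digestion and capillary electrophoresis 24 h after dosing. DMSO baseline, bidirectional fit.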

[11] = ATG_Sox_CIS: Attagene CIS-FACTORIAL HepG2 Assay for human SRY-box transcription factor (SOX) (AID 2282960); conditions: HepG2 Attagene cis-factorial SOX reporter, mRNA; actives raise or lower the signal
In short: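 Reporter transcripts, measured by RT-PCR and capillary electrophoresis of labelled fragments, report endogenous SOX transcription factor activity. Transiently transfected human HepG2 cells receive chemical for 24 h; changes in either direction are fitted relative to DMSO.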

[12] = biological target: Transcription factor Sp1 (Homo sapiens) (UniProt P08047); assay: ATG_Sp1_CIS: Attagene CIS-FACTORIAL HepG2 Assay for human Specificity Protein 1 (Sp1) (AID 2282961); conditions: HepG2 Sp1 cis-reporter transcription, actives raise or lower the signal
Chain of Transcription factor Sp1 (Homo sapiens) (P08047 whole entry, looked up): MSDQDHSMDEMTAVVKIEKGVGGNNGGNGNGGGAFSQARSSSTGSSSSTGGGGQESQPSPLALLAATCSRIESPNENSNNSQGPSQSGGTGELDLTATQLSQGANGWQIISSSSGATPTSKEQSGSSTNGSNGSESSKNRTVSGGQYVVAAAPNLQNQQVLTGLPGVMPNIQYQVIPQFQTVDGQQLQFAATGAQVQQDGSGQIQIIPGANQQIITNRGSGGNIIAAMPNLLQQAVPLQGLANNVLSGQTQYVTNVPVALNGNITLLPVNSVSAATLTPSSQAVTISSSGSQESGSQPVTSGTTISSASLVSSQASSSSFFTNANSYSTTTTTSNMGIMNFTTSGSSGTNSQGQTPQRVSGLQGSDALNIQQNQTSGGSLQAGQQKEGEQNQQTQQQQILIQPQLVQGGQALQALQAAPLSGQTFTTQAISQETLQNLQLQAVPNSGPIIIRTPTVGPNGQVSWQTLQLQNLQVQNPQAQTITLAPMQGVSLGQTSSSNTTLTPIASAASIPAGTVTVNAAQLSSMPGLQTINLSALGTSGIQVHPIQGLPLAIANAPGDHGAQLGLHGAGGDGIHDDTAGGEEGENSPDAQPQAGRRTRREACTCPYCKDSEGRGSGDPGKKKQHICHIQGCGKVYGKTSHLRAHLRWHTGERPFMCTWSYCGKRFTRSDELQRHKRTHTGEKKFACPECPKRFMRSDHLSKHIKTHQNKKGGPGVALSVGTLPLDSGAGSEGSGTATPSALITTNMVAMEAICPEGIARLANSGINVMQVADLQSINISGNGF
In short: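 Read-out is reporter transcript level, measured by RT-PCR and fluorescent capillary electrophoresis after 24 h chemical treatment. System: transiently transfected HepG2 cells reporting endogenous transcription factor activity; gain or loss fitted against DMSO baseline.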

[13] = ATG_SREBP_CIS: Attagene CIS-FACTORIAL HepG2 Assay for human Sterol Regulatory Element Binding (SREBP) (AID 2282962); conditions: HepG2 Attagene cis-factorial SREBP reporter, mRNA; actives raise or lower the signal
In short: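 Readout: fluorescent reporter-transcript peaks resolved by capillary electrophoresis after RT-PCR. Cells were human HepG2 carrying transfected cis-promoter reporter constructs, dosed for 24 h. Gain or loss of signal was fitted against DMSO controls.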

[14] = biological target: Signal transducer and activator of transcription 3 (Homo sapiens) (UniProt P40763); assay: ATG_STAT3_CIS: Attagene CIS-FACTORIAL HepG2 Assay for human Signal Transducer and Activator of Transcription 3 (STAT3) (AID 2282963); conditions: HepG2, Attagene cis-factorial STAT3 reporter transcription; actives raise or lower the signal
Chain of Signal transducer and activator of transcription 3 (Homo sapiens) (P40763 whole entry, looked up, the tested form may be a part): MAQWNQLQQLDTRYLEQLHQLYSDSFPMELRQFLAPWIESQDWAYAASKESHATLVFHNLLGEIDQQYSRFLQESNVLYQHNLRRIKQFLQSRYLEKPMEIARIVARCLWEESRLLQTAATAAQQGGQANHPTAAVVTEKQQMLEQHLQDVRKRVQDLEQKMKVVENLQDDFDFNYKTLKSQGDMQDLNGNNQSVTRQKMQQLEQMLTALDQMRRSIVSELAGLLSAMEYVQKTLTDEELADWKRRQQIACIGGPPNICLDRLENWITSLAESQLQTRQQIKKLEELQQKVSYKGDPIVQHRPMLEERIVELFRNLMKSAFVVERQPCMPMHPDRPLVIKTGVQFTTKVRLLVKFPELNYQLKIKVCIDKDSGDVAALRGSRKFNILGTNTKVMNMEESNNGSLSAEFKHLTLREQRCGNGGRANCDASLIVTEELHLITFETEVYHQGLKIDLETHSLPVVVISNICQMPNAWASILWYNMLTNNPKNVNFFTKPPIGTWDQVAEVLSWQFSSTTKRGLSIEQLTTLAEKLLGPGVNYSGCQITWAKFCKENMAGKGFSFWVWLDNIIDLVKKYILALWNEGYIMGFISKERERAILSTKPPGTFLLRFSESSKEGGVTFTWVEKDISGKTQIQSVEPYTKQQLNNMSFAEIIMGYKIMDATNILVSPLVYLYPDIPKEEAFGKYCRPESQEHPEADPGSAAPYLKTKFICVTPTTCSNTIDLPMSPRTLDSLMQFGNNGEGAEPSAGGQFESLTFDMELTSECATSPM
In short: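 Readout: fluorescent reporter mRNA fragments resolved by capillary electrophoresis. Setup: HepG2 transfected with MRTUs reporting endogenous transcription-factor activity, dosed 24 h. Gain or loss of signal fitted bidirectionally against DMSO control.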

[15] = ATG_TA_CIS: Attagene CIS-FACTORIAL HepG2 Assay for human TA Basal Promoter (AID 2282964); conditions: HepG2 Attagene CIS-factorial TA basal promoter reporter; actives raise or lower the signal
In short: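 Cis-factorial format in HepG2: reporters report endogenous factors, not chimeric Gal4 fusions. After 24 h treatment, reporter transcripts were measured by RT-PCR-capillary electrophoresis fluorescence, analysed bidirectionally versus DMSO.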

[16] = ATG_TCF_b_cat_CIS: Attagene CIS-FACTORIAL HepG2 Assay for human T-Cell-Factor with beta-catenin (TCF/b-cat) (AID 2282965); conditions: HepG2 TCF/beta-catenin cis-reporter transcription, actives raise or lower the signal
In short: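 HepG2, transient MRTU transfection, cis-element-driven reporters (endogenous TFs). 24 h compound exposure. Readout: reporter mRNA by RT-PCR + 6-FAM primer extension, HpaI digest, capillary electrophoresis. Gain/loss fit vs DMSO baseline.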

[17] = ATG_ISRE_CIS: Attagene CIS-FACTORIAL HepG2 Assay for human Interferon Regulatory Factor 1 (IRF1) binding to an Interferon-Stimulated Response Element (ISRE) (AID 2282948); conditions: HepG2 ISRE cis-reporter (Attagene), mRNA transcription readout; actives raise or lower the signal
In short: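 Read-out: fluorescent RT-PCR products resolved by capillary electrophoresis, reporting endogenous transcription factor activity via ISRE-driven reporter mRNA in transfected HepG2 cells dosed for 24 h; gain or loss fitted relative to DMSO.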

[18] = ATG_PXRE_CIS: Attagene CIS-FACTORIAL HepG2 Assay for human Pregnane X Receptor Element (PXRE) (AID 2282957); conditions: HepG2 Attagene CIS-FACTORIAL PXRE reporter, mRNA; actives raise or lower the signal
In short: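 Reporter transcripts under endogenous PXR-responsive cis-regulation quantified from total RNA of transfected HepG2 cells 24 h post-dosing, via RT-PCR with fluorescent primer extension and capillary electrophoresis. Gain or loss of signal fitted against DMSO baseline.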

[19] = ATG_RORE_CIS: Attagene CIS-FACTORIAL HepG2 Assay for human RAR-related Orphan Receptor Element (RORE) (AID 2282959); conditions: HepG2 Attagene cis-factorial RORE reporter, mRNA; actives raise or lower the signal
In short: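 RORE reporter transcripts reflecting endogenous factor activity were read after 24 h compound exposure of transfected HepG2 cells, using reverse transcription, PCR, fluorescent labelling and capillary electrophoresis sizing. Gain or loss fitted against DMSO.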

Measured: AC50

O=C1OC(=O)c2c(Br)c(Br)c(Br)c(Br)c21
inactive: [1] | [2] | [3] | [4] | [5] | [6] | [7] | [8] | [9] | [10] | [11] | [12] | [13] | [14] | [15] | [16]

COCCOC(=O)c1ccccc1C(=O)OCCOC
inactive: [1] | [17] | [2] | [3] | [4] | [6] | [7] | [8] | [9] | [10] | [11] | [12] | [13] | [14] | [15] | [16]

CC(C)=CCCC(C)CC(=O)O (stereo not drawn)
active: [18] 27.3 µM
inactive: [1] | [17] | [2] | [3] | [5] | [6] | [7] | [8] | [9] | [19] | [11] | [12] | [13] | [14] | [15] | [16]

COc1ccccc1N=Nc1c(S(=O)(=O)O)cc2cc(S(=O)(=O)O)cc(NC(C)=O)c2c1O
inactive: [1] | [17] | [2] | [3] | [5] | [6] | [7] | [8] | [9] | [11] | [12] | [14] | [15] | [16]
